# Experimental data taken from ChEMBL document CHEMBL3433997, “St. Jude Leishmania screening dataset” (2016).
# Experiments:
# Format in all cases: functional
# [1] = biological target: Solute carrier family 2, facilitated glucose transporter member 1 (Homo sapiens) (UniProt P11166); experiment: ST_JUDE_LEISH: Cytotoxicity at 2uM final concentration against transgenic Leishmania Mexicana promastigotes LmGLUT1 that are glucose transport deficient and complemented with the human glucose transporter GLUT1. Activity is measured by DNA content using SYBR green in vitro
# Sequence of Solute carrier family 2, facilitated glucose transporter member 1 (Homo sapiens) (P11166 whole entry): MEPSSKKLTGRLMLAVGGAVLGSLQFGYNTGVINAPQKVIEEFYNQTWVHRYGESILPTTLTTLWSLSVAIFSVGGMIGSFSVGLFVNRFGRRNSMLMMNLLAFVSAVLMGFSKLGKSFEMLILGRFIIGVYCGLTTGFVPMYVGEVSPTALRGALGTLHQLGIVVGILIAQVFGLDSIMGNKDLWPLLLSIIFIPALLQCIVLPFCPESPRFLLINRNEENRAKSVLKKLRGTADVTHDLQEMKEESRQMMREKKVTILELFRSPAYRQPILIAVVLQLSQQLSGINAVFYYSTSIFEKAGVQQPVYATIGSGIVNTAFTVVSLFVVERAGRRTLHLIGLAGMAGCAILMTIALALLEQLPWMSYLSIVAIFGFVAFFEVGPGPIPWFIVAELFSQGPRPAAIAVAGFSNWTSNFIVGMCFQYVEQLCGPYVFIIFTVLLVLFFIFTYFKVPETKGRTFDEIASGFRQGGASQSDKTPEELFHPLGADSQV
# [2] = biological target: Hexose transporter 1 (Plasmodium falciparum) (UniProt O97467); experiment: ST_JUDE_LEISH: Cytotoxicity at 2uM final concentration against transgenic Leishmania Mexicana promastigotes LmPfHT that are glucose transport deficient and complemented with the Plasmodium falciparum hexose transporter. Activity is measured by DNA content using SYBR green in vitro
# [3] = biological target: Glucose transporter (Leishmania mexicana) (UniProt O61059); experiment: ST_JUDE_LEISH: Cytotoxicity at 2uM final concentration against transgenic Leishmania Mexicana promastigotes LmGT2 that are glucose transport deficient and complemented with the L. Mexicana glucose transporter 2. Activity is measured by DNA content using SYBR green in vitro
Compound,inhibition [1] [%],inhibition [2] [%],inhibition [3] [%]
O=C(Nc1cccc(-c2ccc(-c3nc4ccccc4[nH]3)cc2)c1)c1cnn2cccnc12,-0.77,-0.45,-0.33
CN(C)CC(=O)Nc1cccc(Nc2nccc(NCC(O)c3ccccc3)n2)c1 (configuration not stated),1.36,0.33,-0.94
CC(=O)Nc1ccc(CN(C)C2CCN(c3cc(NC(=O)c4cccc(C)c4)ccn3)CC2)cc1,2.4,3.41,2.5
COc1ccc(-c2onc(C(F)(F)F)c2-c2cc3ccccc3o2)c(O)c1,0.61,0.82,0.58
COc1ccc(Nc2ncc3c(-c4cccc(NC(=O)Cc5cccc(O)c5)c4)c[nH]c3n2)cc1OC,-1.87,1.51,3.39
CN1CCN(c2cc(NC(=O)c3ccc(-c4ccc(Cl)cc4)cc3)ccc2Cl)CC1,-0.77,-0.81,-1.86
CC(=O)N[C@@H]1c2cc(C(C)=O)ccc2OC(C)(C)[C@@H]1O,-0.93,-0.7,-0.73
COc1ccc(Nc2nccc(NCC(O)c3cccc(C(F)(F)F)c3)n2)cc1 (configuration not stated),1.24,2.47,-1.44
N=C(N)NN=CC(=O)Nc1ccc(Cl)c(Cl)c1,0.13,-1.4,-1.96
CNC(=O)c1cc(S(=O)(=O)Nc2ccc(OC)cc2)cs1,0.48,0.9,2.1
CCN(CC)/C(=N/C(=N)NCc1ccc(Cl)cc1Cl)NCCCCCCN/C(=N\C(=N)NCc1ccc(Cl)cc1Cl)N(CC)CC,1.61,1.69,1.51
O=C(Nc1ccccc1)Nc1ccc(-c2cccc(-c3nc4cc(C(F)(F)F)ccc4[nH]3)c2)cc1,4.44,0.5,2.05
CC(=O)Nc1ccc(CN2CCC(CNC(=O)c3cc(-c4cccc(C(F)(F)F)c4)cs3)C2)cc1 (configuration not stated),-0.71,0.04,-5.57
CC(C)(C)c1nn(-c2ccc(Cl)cc2)c2[nH]c(=O)c(CNCc3cccs3)cc12,3.3,3.24,2.34
FC(F)(F)c1ccc2[nH]c(-c3ccc(-c4ccc(CNCC5CCCO5)cc4)s3)nc2c1 (configuration not stated),-1.55,0.38,-1.62
Cc1cccc(CNc2nc(C)cc(N[C@@H](CC(C)C)C(=O)NCCOc3ccccc3)n2)c1,4.29,5.38,2.08
OCC(c1ccccc1)n1c(COc2ccc(Cl)cc2)nc2c(OCCCN3CCCCC3)cccc21 (configuration not stated),12.9,9.11,6.47
COc1ccc(Nc2nccc(-c3ccc(NC(=O)c4cc5cc(F)ccc5[nH]4)cc3)n2)cc1,-0.57,0.09,-1.37
O=c1cc(NCCC(CNCc2cc3ccccc3o2)NCc2cc(Br)cc(Br)c2)[nH]c2ccccc12 (configuration not stated),0.2,0.33,2.33
Cc1ccc(O)cc1Nc1ccnc2cc(-c3ccccc3)ccc12,7.87,8.41,7.72
CCCCOc1ccccc1C(=O)NCc1csc(-c2ccccc2)n1,-0.31,1.14,0.41
Cc1cc(-c2cnc(N)c(-c3ccc(N4CCN(C)CC4)nc3)c2)cc(C)c1O,1.2,0.69,0.74
C=CCOc1ccc(CNC2CCN(Cc3ccccc3)CC2)cc1Br,2.99,4.16,0.3
FC(F)(F)c1ccc2c(NCCCNc3ccnc4cc(C(F)(F)F)ccc34)ccnc2c1,-2.25,3.22,-4.41
CO/C(=C\C=C\c1cc2cc(Cl)c(Cl)cc2[nH]1)C(=O)Nc1ccc(NCCN(C)C)nc1,6.97,6.98,2.42

Compound,inhibition [1] [%],inhibition [2] [%],inhibition [3] [%]
Oc1cccc(-c2nc(-c3cccc(I)c3)c(-c3ccc(-c4nc(-c5cccc(O)c5)[nH]c4-c4cccc(I)c4)cc3)[nH]2)c1,4.52,4.72,4.57
CCCCCCN1CCC(NCc2cccc3ccccc23)CC1,7.18,12.1,13.7
Cc1ccc(Cl)c2sc(N3CCN(C(=O)c4ccc([N+](=O)[O-])o4)CC3)nc12,62.4,54.6,27.6
Cc1cccc2nc(-c3ccc(-c4ccc(CNCCNC(=O)c5ccnn5C)cc4)s3)[nH]c12,9.45,9.43,8.36
COc1ccc2c(c1C1CCN(CCCCNC(=O)c3ccc(NC(=O)c4ccc(Cl)cc4)cc3)CC1)CCCC2,-1.16,-1.03,-1.07
CC1(C)CNCc2cc(NC(=O)/C=C/c3ccc(Cl)cc3)ccc21,0.41,-2.52,2.38
O=C(NCCCCN1CCC(c2ccc3ccccc3c2)CC1)c1ccc(NC(=O)c2ccc(Cl)cc2)cc1,2.27,4.42,4.1
Cc1nc(N)nc(N)c1CCCOc1ccccc1Cl,13.2,27.9,5.78
CC1SC(=S)NC1C(=O)O (configuration not stated),-1.93,0.57,0.24
Cc1cccc2nc(-c3cccc(-c4ccc(CN5CCN(CCO)CC5)cc4)c3)[nH]c12,2.28,0.97,-0.97
CCOC(=O)c1ccc(COc2ccc(C)nc2)cc1,-1.54,-0.85,0.17
CCNc1cc(C)nc(Nc2ccc(NC(=O)c3ccco3)cc2)n1,4.54,3.53,-0.01
NC(=O)c1cnc2cc(-c3ccoc3)ccc2c1Nc1ccc(NC(=O)Nc2ccccc2Cl)cc1,2.28,0.16,-3.01
c1ccc2c(C3CCN(CCCCOc4ccc5c(c4)CCN(C4CCC4)CC5)CC3)c[nH]c2c1,-2.06,3.7,4.47
CC(Cc1ccc(NS(=O)(=O)c2ccc(CC(C)NCCc3cccc(Cl)c3)cc2)cc1)NCCc1cccc(Cl)c1 (configuration not stated),0.89,9.69,7.25
Cc1nn(-c2cccc(C(F)(F)F)c2)c2sc(C(=O)NC3CCN(C(C)C)CC3)cc12,1.73,-1.04,1.61
Cc1cc(NCCc2cccc(F)c2)nc(NC(=N)Nc2cccc(C(F)(F)F)c2)n1,3.82,2.87,2.41
Nc1c2ccccc2nc2cc(Cl)ccc12,3.29,1.91,1.91
CCCNCc1ccc(-c2ccc(CN(CCOC)C(=O)c3cnc(C)cn3)cc2)nc1,-0.38,0.25,0.24
Cc1cc(F)ccc1-c1nc(NCC(O)CNCCc2ccccc2)nc2c1ccc(=O)n2-c1c(F)cccc1F (configuration not stated),5.26,4.59,6.47
c1ccc(Oc2ccc(Nc3ccnc4cc(-c5ccc(CNCCN6CCOCC6)o5)ccc34)cc2)cc1,2.2,2.86,0.92
COc1ccc(-c2nc(NC(=O)CS(=O)(=O)c3ccccc3)sc2C)cc1,8.8,4.92,1.25
COc1ccc2nccc([C@@H](O)CN3CCC(NC(=O)[C@@H]4Cc5ccccc5CN4C(=O)OC(C)(C)C)CC3)c2c1,8.19,6.18,3.12
COc1cccc(OC2CCN(C(=O)c3cc(C(C)(C)C)nn3Cc3ccccc3)CC2)c1,1.4,0.53,1.38
